Compound activity (PubChem)
STK33 inh: inhibitors of human STK33 kinase; ADP-Glo luminescence, MBP substrate; inhibition, % at 12.5 µM; hit rate 0.44% among 27,000; in the data active means inhibition above about 20%; inconclusive means no clear call, values can overlap the other calls
Target sequence (Q9BYT3 whole entry, looked up): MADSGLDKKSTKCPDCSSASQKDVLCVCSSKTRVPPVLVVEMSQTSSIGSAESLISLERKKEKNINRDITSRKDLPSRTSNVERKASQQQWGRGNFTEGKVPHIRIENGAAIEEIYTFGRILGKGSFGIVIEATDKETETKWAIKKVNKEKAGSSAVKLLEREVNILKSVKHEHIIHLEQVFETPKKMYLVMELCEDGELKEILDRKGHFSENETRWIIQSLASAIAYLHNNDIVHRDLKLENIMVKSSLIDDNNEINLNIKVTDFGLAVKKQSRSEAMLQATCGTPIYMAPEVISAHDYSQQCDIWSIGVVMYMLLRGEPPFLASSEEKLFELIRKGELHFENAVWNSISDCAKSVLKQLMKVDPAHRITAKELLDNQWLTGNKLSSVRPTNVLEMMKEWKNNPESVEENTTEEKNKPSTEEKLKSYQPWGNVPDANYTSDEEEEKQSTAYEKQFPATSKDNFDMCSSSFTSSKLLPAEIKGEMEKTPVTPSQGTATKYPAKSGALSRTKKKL
NOMO-1 viab: STK33 inhibitor candidate reducing NOMO-1 cell viability; NOMO-1 AML viability, CellTiter-Glo luminescence, 72 h; inhibition, % (concentration not given with the values); hit rate 7.5% among 37,000; AID 2330; in the data active means inhibition above about 80%; inconclusive means no clear call, values can overlap the other calls
PD-1 reverse act: reversal of PD-1 mediated T-cell inhibition. primary human CD4 T cells, PD-L1 beads, CellTiter-Glo 96 h. activation, % (test concentration not listed). 29,000 tested, under 10 active. AID 2316; call rule not given here;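 further: 0% = median vehicle wells and 100% = positive control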
* marks the source's active call; other numbers are inactive results. Many of the other results were omitted from the sample, so hits are more common in it than they were.

O=C(NCc1cccnc1)c1ccc2c(c1)C(=O)N(Cc1cccnc1)C2=O was read as STK33 inh -0.1, NOMO-1 viab 5.7 and PD-1 reverse act 1.3.
`COC(=O)c1cc(O)c(C(=O)c2c(O)cccc2C(=O)O)c(O)c1` gave STK33 inh 94.2*, NOMO-1 viab 6.0 and PD-1 reverse act -0.2.
C[C@@H]1CN([C@H](C)CO)C(=O)c2cccc(NC(=O)CCCCCC(=O)Nc3ccccc3N)c2O[C@@H]1CN(C)CC1CC1 was read as NOMO-1 viab 46.2 and PD-1 reverse act 2.0.
`C[C@@H]1CN([C@H](C)CO)C(=O)Cc2cc(NC(=O)Nc3ccc4c(c3)OCO4)ccc2O[C@@H]1CN(C)Cc1ccc(C(F)(F)F)cc1` gave STK33 inh 0.1, NOMO-1 viab 81.0* and PD-1 reverse act -2.9.
C[C@@H]1CCCCO[C@@H](CN(C)Cc2ccncc2)[C@@H](C)CN([C@H](C)CO)C(=O)c2cc(NC(=O)Nc3ccc(C(F)(F)F)cc3)ccc2O1 was read as STK33 inh 1.2 and NOMO-1 viab 52.6.
Screening Cc1noc(C)c1S(=O)(=O)Nc1ccc2c(c1)C(=O)N([C@H](C)CO)C[C@H](C)[C@@H](CN(C)C(=O)Nc1ccc(C(F)(F)F)cc1)OCCCC[C@@H](C)O2 returned STK33 inh -0.5, NOMO-1 viab 114.9* and PD-1 reverse act -2.5.
Screening CCOc1ccc(NC(=O)c2c(NC(=O)c3ccco3)sc3c2CCCCC3)cc1 returned STK33 inh 0.2 and NOMO-1 viab 110.0*.
Screening O=c1cc(-c2ccccc2)oc2cc(O)ccc12 returned STK33 inh 16.5, NOMO-1 viab -6.9 and PD-1 reverse act -0.6.
For C[C@H]1CN([C@@H](C)CO)C(=O)Cc2cc(N(C)C)ccc2O[C@H]1CN(C)Cc1ccc(C(=O)Nc2ccccc2N)cc1 the results were NOMO-1 viab 140.9* and PD-1 reverse act -0.6.
For C[C@@H]1CN([C@H](C)CO)C(=O)Cc2cc(NS(=O)(=O)c3ccc(F)cc3)ccc2O[C@@H]1CN(C)Cc1ccc(Cl)c(Cl)c1 the results were STK33 inh 4.5, NOMO-1 viab 106.2* and PD-1 reverse act -0.1.
`C[C@H]1CN([C@@H](C)CO)C(=O)Cc2cc(NC(=O)Nc3ccccc3)ccc2O[C@H]1CN(C)CC1CCCCC1` gave STK33 inh -1.8, NOMO-1 viab 90.0* and PD-1 reverse act 0.2.
For CNC[C@H]1Oc2ccc(NC(=O)Nc3ccc(F)cc3)cc2C(=O)N([C@@H](C)CO)C[C@H]1C the results were NOMO-1 viab 27.8 and PD-1 reverse act 2.3.
For COc1cc(O)c(C(=O)/C=C/c2ccccc2)c(OC)c1 the results were STK33 inh 5.7 and NOMO-1 viab 93.3*.
`C[C@@H]1CN([C@H](C)CO)C(=O)c2cccc(NC(=O)c3ccc(-c4nccs4)cc3)c2O[C@H]1CN(C)Cc1ccc(Cl)c(Cl)c1` gave NOMO-1 viab 105.9* and PD-1 reverse act -4.1.
For CC1(C)CC(=O)C2=C(C1)N(Cc1cccnc1)C(=O)C2(NC(=O)c1cccs1)C(F)(F)F (stereo not given) the results were STK33 inh -1.0, NOMO-1 viab 6.8 and PD-1 reverse act 1.4.
Screening COc1ccc(CN(C)C[C@@H]2Oc3ccc(NC(=O)Nc4cccc5ccccc45)cc3CC(=O)N([C@@H](C)CO)C[C@@H]2C)cc1 returned STK33 inh -3.1 and NOMO-1 viab 24.7.
`COc1ccc(NC(=O)Nc2cccc3c2O[C@@H](CN(C)S(=O)(=O)c2ccc(OC)cc2)[C@H](C)CN([C@H](C)CO)C3=O)cc1` gave NOMO-1 viab 16.2 and PD-1 reverse act -2.4.
For Cc1nn(Cc2ccc(F)cc2)c(C)c1NC(=O)C1CC(c2cccc(Br)c2)=NO1 (stereo not given) the results were STK33 inh 0.6, NOMO-1 viab 16.9 and PD-1 reverse act -2.3.
Screening C[C@H]1CN([C@@H](C)CO)C(=O)c2cc(NC(=O)C3CC3)ccc2O[C@H]1CN(C)C(=O)Nc1ccc2c(c1)OCO2 returned NOMO-1 viab 4.4.
For C[C@@H]1CN([C@@H](C)CO)C(=O)c2cc(NS(=O)(=O)c3ccc(Cl)cc3)ccc2O[C@@H]1CN(C)C the results were STK33 inh 1.0, NOMO-1 viab 5.3 and PD-1 reverse act 4.2.
`CCOc1ccc(C(=O)Nc2ccc(NC(=O)c3ccccc3)c(C)c2)cc1Br` gave NOMO-1 viab 58.2 and PD-1 reverse act 0.0.
`Cc1ccc(C(=O)N(Cc2nc(-c3ccc(Cl)cc3)no2)C(C)C)cc1[N+](=O)[O-]` gave STK33 inh 9.8, NOMO-1 viab 11.5 and PD-1 reverse act 0.6.
CC(=O)Oc1ccc(-c2coc3cc(OC(C)=O)cc(OC(C)=O)c3c2=O)cc1 was read as STK33 inh -0.5, NOMO-1 viab 28.7 and PD-1 reverse act 0.2.
For COc1ccc(CN(C)C[C@@H]2Oc3c(NC(=O)Nc4ccc(F)cc4)cccc3C(=O)N([C@@H](C)CO)C[C@@H]2C)cc1 the results were NOMO-1 viab 31.0 and PD-1 reverse act 0.3.
`C[C@H]1CN([C@@H](C)CO)C(=O)c2cccc(NC(=O)Nc3ccc4c(c3)OCO4)c2O[C@@H]1CN(C)Cc1ccc(C(=O)O)cc1` gave NOMO-1 viab 25.4.
For COC(=O)c1ccc(NC(=O)CN(c2cc(Cl)c(Cl)cc2Cl)S(C)(=O)=O)cc1 the results were STK33 inh 3.8, NOMO-1 viab 61.2 and PD-1 reverse act -1.7.
For CC1=COC=C(C=NCc2ccccc2)N1c1ccccc1 the results were NOMO-1 viab 17.5 and PD-1 reverse act -0.2.
`COc1ccc(S(=O)(=O)N(C)C[C@H]2Oc3ccc(NS(=O)(=O)c4ccccc4)cc3CC(=O)N([C@@H](C)CO)C[C@H]2C)cc1` gave STK33 inh -3.4, NOMO-1 viab 20.6 and PD-1 reverse act -2.2.
`C[C@H]1CN([C@@H](C)CO)C(=O)c2cc(NC(=O)Cc3ccccc3)ccc2O[C@H]1CN(C)Cc1ccncc1` gave STK33 inh -1.3, NOMO-1 viab 92.4* and PD-1 reverse act 3.1.
C[C@@H]1CN([C@H](C)CO)C(=O)c2cc(NC(=O)Cn3cnnn3)ccc2O[C@H]1CN(C)Cc1ccc(C(=O)Nc2ccccc2N)cc1 was read as NOMO-1 viab 4.8 and PD-1 reverse act -0.6.
`C[C@H]1CN([C@@H](C)CO)C(=O)Cc2cc(NC(=O)Nc3cccc4ccccc34)ccc2O[C@@H]1CN(C)CC1CCCCC1` gave STK33 inh 4.4, NOMO-1 viab 135.8* and PD-1 reverse act -0.2.
`O=C(Nc1cc2c(ccc3ccccc32)oc1=O)c1ccccc1` gave NOMO-1 viab 14.8 and PD-1 reverse act -0.3.
CCCC[C@@H](C)/C=C(C)/C=C(\C)C(=O)NC1=C[C@@](O)(/C=C/C=C/C=C/C(=O)NC2C(=O)CCC2=O)[C@@H]2O[C@@H]2C1=O was read as STK33 inh -2.8, NOMO-1 viab 141.8* and PD-1 reverse act -57.1.
`O=C(O)c1ccc2nc(CCc3nc4ccc(C(=O)O)cc4[nH]3)[nH]c2c1` gave NOMO-1 viab 5.0 and PD-1 reverse act 1.0.
COc1ccc(S(=O)(=O)N(C)C[C@H]2OCCCC[C@@H](C)Oc3ccc(NS(=O)(=O)c4ccc(Cl)cc4)cc3C(=O)N([C@H](C)CO)C[C@@H]2C)cc1 was read as NOMO-1 viab 65.3.
Screening Cc1noc(C)c1NC(=O)N(C)C[C@H]1Oc2c(NS(=O)(=O)c3cccs3)cccc2C(=O)N([C@H](C)CO)C[C@H]1C returned NOMO-1 viab 8.6 and PD-1 reverse act 3.0.
